From PubChem BioAssay (Tox21) come the findings set out here.

Experiment [1] can be described thus: qHTS assay to identify small molecule agonists of the vitamin D receptor (VDR) signaling pathway - cell viability counter screen (AID 743224). Further: nearly all actives have a fitted effect of over 50% in size. Further: potency means the concentration at half of the fitted maximal effect. On activity change, negative = cytotoxicity: on the % scale 0 is the no-effect control and ±100 the full control effect. To be noted: VDR-bla HEK293T viability, CellTiter-Glo luminescence, 16 h; series mostly up to 62.6 µM. In outline:
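VDR-bla cells, 4 h after plating, exposed to compounds for 16 h at 37C; viability then read in the same wells as CellTiter-Glo luminescence after 30 min at room temperature, following the bla FRET read.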
A general note: qHTS replaces the single test concentration by a dilution series.

Experiment [2] is described as follows: qHTS assay to identify small molecule antagonists of the vitamin D receptor (VDR) signaling pathway - cell viability counter screen (AID 743225). Further: nearly all actives have a fitted effect of over 50% in size. Further: potency means the concentration at half of the fitted maximal effect. On viability change, negative = cytotoxic: on the % scale 0 is the no-effect control and ±100 the full control effect. Particulars: VDR-bla HEK293T viability, CellTiter-Glo luminescence, 16 h; series mostly up to 61 µM. In a few lines:
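Viability counter screen run in the same wells as the beta-lactamase reporter assay: HEK 293T VDR-UAS-bla cells, 16 h compound exposure at 37C with 3 nM (final) 1-alpha,25-dihydroxyvitamin D3. CellTiter-Glo luminescence, 30 min, room temperature.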

The nature of experiment [3]: qHTS assay to identify small molecule agonists of the endoplasmic reticulum stress response signaling pathway - cell viability counter screen (AID 1159517; calls by dose curve; further: nearly all actives have a fitted effect of over 50% in size; further: potency means the concentration at half of the fitted maximal effect;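 on activity change, negative = cytotoxicity: HeLa cells carrying an ER stress response element beta-lactamase reporter; on the % scale 0 is the no-effect control and ±100 the full control effect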). Particulars: ESRE-bla HeLa viability, CellTiter-Glo luminescence, 5 h; series mostly up to 61 µM. In outline: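 Cells, HeLa ESRE-bla; density, 1,500/well; dosing, 5 hr at 37 C, 5% CO2; readout, CellTiter-Glo luminescence after 30 min RT.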

Experiment [4] can be described thus: qHTS assay to identify small molecule agonists of the AP-1 signaling pathway - cell viability counter screen (AID 1159525; calls by dose curve; further: nearly all actives have a fitted effect of over 55% in size; further: potency means the concentration at half of the fitted maximal effect). To be noted: ME-180 AP-1-bla cells viability, ATP luminescence, 5 h; series mostly up to 76.8 µM. In a few lines: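 Luminescent ATP readout (Cell Titer Glo, 30 min RT), normalised to DMSO and tetra n-octyl ammonium bromide controls. Cells were ME-180 AP-1-bla in 0.5% dialyzed FBS Opti-MEM, with a 5 h, 37 °C compound exposure.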

Experiment [5] is described as follows: qHTS assay to identify small molecule agonists of the RXR signaling pathway - cell viability counter screen (AID 1159529). Further: nearly all actives have a fitted effect of over 50% in size. Further: potency means the concentration at half of the fitted maximal effect. Particulars: RXR-alpha-bla HEK293T viability, CellTiter-Glo, 16 h; series mostly up to 76.8 µM. In outline: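 Luminescence from CellTiter-Glo (30 min, RT) measured viability in the same wells as the beta-lactamase reporter readout. Cells: GeneBLAzer RXR-alpha HEK 293T, 2% charcoal-stripped FBS. Compound exposure 16 hr, 37 C.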

For experiment [6], the target named is Nuclear receptor ROR-gamma (Homo sapiens) (UniProt P51449). Description: qHTS assay to identify small molecule antagonists of the retinoid-related orphan receptor gamma (ROR-gamma) signaling pathway (AID 1159521; further: nearly all actives have a fitted effect of over 50% in size; further: potency means the concentration at half of the fitted maximal effect). Particulars: Tet-on RORgamma CHO cells, RORE-luciferase, 16 h; series mostly up to 92.4 µM. In a few lines: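 Luminescence readout (ONE-Glo, 30 min RT) after 16 h doxycycline induction; loss of signal scored as antagonism. CHO cells with TET-inducible RORγ and RORE-LUC reporter; compounds added 2 h before 1 uM final doxycycline.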

Experiment [7] is described as follows: qHTS assay to identify small molecule antagonists of the retinoid-related orphan receptor gamma (ROR-gamma) signaling pathway - cell viability counter screen (AID 1159520). Further: nearly all actives have a fitted effect of over 50% in size. Further: potency means the concentration at half of the fitted maximal effect. Particulars: Tet-on RORgamma CHO cells viability, ATP luminescence, 16 h; series mostly up to 92.4 µM. In outline: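 Cytotoxicity was read from cellular ATP (CellTiter-Glo luminescence) after 16 hr at 37 C with 1 uM doxycycline induction. The inducer was added 2 hr after compound transfer to Tet-on ROR gamma CHO cells.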

For experiment [8], the target named is Retinoic acid receptor RXR-alpha (Homo sapiens) (UniProt P19793). Description: qHTS assay to identify small molecule agonists of the RXR signaling pathway (AID 1159527; calls by dose curve; further: on the % scale 0 is the no-effect control and ±100 the full control effect; nearly all actives have a fitted effect of over 35% in size). Particulars: HEK293T RXRa-UAS-bla, beta-lactamase ratio, 16 h; series mostly up to 76.8 µM. In a few lines: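 Agonist mode; 9-cis retinoic acid positive control. HEK 293T UAS-bla reporter cells, 2% charcoal-stripped FBS, 16 hr compound exposure at 37 C/5% CO2. LiveBLAzer B/G FRET substrate 2 hr RT; ex 405, em 460/530 nm.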

Experiment [9] in a line: qHTS assay to identify small molecule agonists of the AP-1 signaling pathway (AID 1159526; calls by dose curve; further: on the % scale 0 is the no-effect control and ±100 the full control effect). Particulars: ME-180 (cervical carcinoma) AP-1-bla reporter, beta-lactamase FRET ratio, 5 h; series mostly up to 76.8 µM.

Each structure is given as a SMILES string. Values joined by “and” are separate entries in the source; they are usually repeats but may differ in a detail not shown here. Identical values can stand only once. Inconclusive results are not listed. A number with no mark means an inactive call. Active and inactive are the calls of the source. Unless noted, the call rests on the fitted dose curve; in most records, active means well fitted curve in the direction sought with a large enough effect in the repeat runs; inconclusive means weak or mixed curves; inactive means no such curve, though single readings can be large; an effect the other way counts as inactive or inconclusive.

Retinoic acid receptor RXR-alpha (Homo sapiens), sequence (P19793 whole entry, looked up): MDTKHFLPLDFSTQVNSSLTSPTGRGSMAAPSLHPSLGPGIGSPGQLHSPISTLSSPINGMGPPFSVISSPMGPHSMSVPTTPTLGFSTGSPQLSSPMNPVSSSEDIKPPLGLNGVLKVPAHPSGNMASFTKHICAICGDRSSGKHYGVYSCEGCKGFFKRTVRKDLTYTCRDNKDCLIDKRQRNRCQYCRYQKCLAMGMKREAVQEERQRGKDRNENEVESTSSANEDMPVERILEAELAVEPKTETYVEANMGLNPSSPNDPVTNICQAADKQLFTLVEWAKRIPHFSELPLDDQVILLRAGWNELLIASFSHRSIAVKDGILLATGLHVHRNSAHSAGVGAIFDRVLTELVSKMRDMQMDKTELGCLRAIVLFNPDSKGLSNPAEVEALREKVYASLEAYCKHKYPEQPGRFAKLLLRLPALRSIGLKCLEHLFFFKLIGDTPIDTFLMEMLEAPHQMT

Take `CCCCCCC(C)OC(=O)COc1nc(F)c(Cl)c(N)c1Cl` (stereo unspecified): the Potency in experiment [1] was 43.6 µM (active); in experiment [2], 49 µM (active); in [3], 54.9 µM (active); in experiment [4], 49 µM (active); in experiment [5], 34.7 µM (active).
Regarding `S=C(SSSSSSC(=S)N1CCCCC1)N1CCCCC1`, the Potency in experiment [1] was 0.271 µM (active); in experiment [6], 0.239 µM (active); in [5] it was 0.606 µM (active). For the same molecule, the Potency entry in experiment [2] and in [3] was “inactive” throughout. Besides, the viability change, negative = cytotoxic in experiment [4] is 2.16% [at 15.8 µM].
Consider `Nc1cc(Cl)c([N+](=O)[O-])cc1O`, for which the Potency entry in experiment [1], in [2], in experiment [3], in experiment [6], in experiment [4] and in [5] was “inactive” in each case.
Turning to `Clc1ccc(C(Cn2ccnc2)OCc2ccsc2Cl)c(Cl)c1` (stereo unspecified), the Potency result in experiment [1] and in [3] was “inactive” throughout. Further, the Potency in [6] was 23.7 µM (active).
Regarding `CC(C)(C)c1cc(/C=C2\SC(=N)NC2=O)cc(C(C)(C)C)c1O`, the Potency is 49 µM (active) in [1], 43.6 µM (active) in experiment [2] and 54.9 µM (active) in [3]. Moreover, the Potency result in experiment [4] is “inactive”.
As for `CCCCC(CC)COC(=O)c1ccc(O)cc1` (stereo unspecified), the Potency in experiment [1] was 21.8 µM (active) and 49 µM (active); in experiment [2] it was 15.4 µM (active) and 38.9 µM (active); in experiment [3], 49 µM (active); in experiment [4] it was 24.5 µM (active) and 49 µM (active); in [5], 38.8 µM (active) and 49 µM (active).
Take `C[n+]1c2cc(N)ccc2cc2ccc(N)cc21` (tested in a mixture with another compound): the Potency entry in experiment [3] and in experiment [4] was “inactive” in each case.
In the case of `C1CC(COCC2CO2)CCC1COCC1CO1` (stereo unspecified), the Potency entry in [1], in experiment [3], in experiment [7], in [4] and in [5] was “inactive” in each case.
Consider `NC(=O)c1nc(-c2cccc(-c3cc(F)ccc3OCC(F)(F)C(F)(F)F)c2)n[nH]1`, for which the values for the Potency in experiment [1], in [3] and in experiment [6] were 43.6 µM (active), 61.6 µM (active) and 34.4 µM (active), respectively. The Potency result in experiment [8] was “inactive”.
As for `Cc1occc1SSc1ccoc1C`, the Potency result in [2], in experiment [3], in experiment [6], in [4] and in experiment [5] was “inactive” in each case.
Take `COc1ccc(-n2nc(CCC(=O)N(C)O)cc2-c2ccc(Cl)cc2)cc1`: the Potency entry in [2], in [3], in [7] and in experiment [4] was “inactive” throughout.
Turning to `Oc1ccc(-c2ccccc2)c(Cl)c1`, the Potency result in experiment [2], in [3] and in experiment [6] was “inactive” throughout.
Take `CCCOc1sc(C(=O)N2CCC(c3cc(CN)ccc3F)CC2)c(C)c1Br`: the Potency was 35.7 µM (active) in experiment [1]; 35.7 µM (active) in experiment [2]; 44.9 µM (active) in [3]; 28.1 µM (active) in [6]; 44.9 µM (active) in experiment [4]; 17.9 µM (active) in experiment [5].
Take `CC1=C(/C=C/C(C)=C/C=C/C(C)=C\C=O)C(C)(C)CCC1`: the Potency was 41.3 µM (active) in [1], 41.3 µM (active) in experiment [3], 57.9 µM (active) in experiment [7] and 52 µM (active) in [5].
`COc1ccc2sc(C(=O)Nc3nnn[nH]3)c(OC(C)C)c2c1`: the Potency result in experiment [1], in experiment [2] and in experiment [4] was “inactive” in each case. For the same molecule, the Potency was 19.4 µM (active) in experiment [3] and 12.1 µM (active) in experiment [6].
Take `CN1[C@@H]2CC[C@H]1CC(OC(=O)C(CO)c1ccccc1)C2` (stereo partly specified): the Potency result in experiment [3], in [7], in experiment [4], in experiment [9] and in [8] was “inactive” throughout. For the same molecule, the Potency in [5] was 48.9 µM (active).
Regarding `Cc1oc(-c2ccccc2)nc1CCOc1ccc(C[C@H](Nc2ccccc2C(=O)c2ccccc2)C(=O)O)cc1`, the Potency in [1] was 21.9 µM (active); in [2] it was 19.5 µM (active); in [3], 54.9 µM (active); in experiment [7], 61.1 µM (active).
On to `Cc1ccc(-n2[nH]c(C)c(N=Nc3cccc(-c4cccc(C(=O)O)c4)c3O)c2=O)cc1C`, for which the Potency entry in experiment [1], in experiment [2], in experiment [3] and in [8] was “inactive” throughout. The Potency in experiment [4] was 26.8 µM (active).
On to `CN(C)c1ccc(N=NS(=O)(=O)O)cc1`, for which the Potency result in experiment [1], in experiment [3] and in [9] was “inactive” throughout. In experiment [6], the Potency was 4.33 µM (active).
`CC(C)c1cccc(C(C)C)c1N1C(=O)c2ccc(O)cc2C1=O`: the Potency in experiment [1] was 43.6 µM (active); in [2], 49 µM (active); in [7], 27.3 µM (active). In addition, in experiment [3], the Potency entry is “inactive”.
In the case of `CCCCCCCCCCOCC(O)CN` (stereo unspecified), the Potency is 21.3 µM (active) in experiment [3] and 26.6 µM (active) in [6]. Further, the Potency entry in experiment [9] is “inactive”.
As to `Cc1c(C)n(Cc2ccccc2)c2ccc(C(=O)OCCN(C)C)cc12`, the Potency entry in experiment [3] and in experiment [4] was “inactive” each time.
As to `CCCSS/C(CCO)=C(\C)N(C=O)Cc1cnc(C)nc1N`, the Potency entry in [1], in experiment [2], in experiment [3], in experiment [6] and in experiment [9] was “inactive” throughout.
As for `CCOC(=O)[C@@](C)(N)Cc1ccc(O)c(O)c1`, the Potency entry in experiment [1], in [2], in experiment [3], in experiment [7], in experiment [9] and in experiment [5] was “inactive” throughout.
Turning to `C=CCCCCCCC=C`, the Potency in [1] was 49.1 µM (active); in experiment [3] it was 55.1 µM (active). In addition, the Potency entry in experiment [2], in experiment [7], in [4] and in experiment [9] was “inactive” each time.
As to `Clc1ccc(C(Cn2ccnc2)OCc2c(Cl)cccc2Cl)c(Cl)c1` (stereo unspecified), the values for the Potency in [1], in experiment [6] and in [5] were 33.5 µM (active), 13.3 µM (active) and 26.8 µM (active), respectively. Further, the Potency result in experiment [2] and in experiment [3] was “inactive” each time.
On to `CCCCCCCCCCCCCOP(=O)(O)O`, for which the Potency entry in experiment [1], in experiment [7], in experiment [4] and in [5] was “inactive” each time. In addition, the Potency in experiment [3] is 30.9 µM (active).
In the case of `CN(C)CCCN1c2ccccc2CCc2ccccc21`, the Potency entry in experiment [1], in experiment [2], in experiment [3], in experiment [7], in experiment [4] and in experiment [5] was “inactive” in each case.
For the molecule `CC(=O)Nc1ccc(O)cc1`, the Potency result in experiment [1], in experiment [2], in experiment [3], in [7], in [4] and in [5] was “inactive” in each case.
In the case of `O=Nc1ccc(NO)cc1`, the Potency result in experiment [1], in [2], in [3], in [4], in experiment [8] and in [5] was “inactive” in each case.
Consider `CC(C)(c1cc(Br)c(O)c(Br)c1)c1cc(Br)c(O)c(Br)c1`, for which the Potency in [2] was 43.5 µM (active); in [3], 48.8 µM (active) and 15.5 µM (active); in experiment [7] it was 60.9 µM (active); in experiment [4], 48.8 µM (active) and 48.9 µM (active); in [5], 54.8 µM (active) and 48.9 µM (active) and 46.3 µM (active). Moreover, the Potency result in experiment [8] is “inactive”.
In the case of `Cc1c(-c2ccc(O)cc2)n(Cc2ccc(OCCN3CCCCCC3)cc2)c2ccc(O)cc12`, in experiment [3], the Potency result is “inactive”. The Potency in experiment [5] was 26.8 µM (active).
Turning to `O=S(=O)(O)c1cc(S(=O)(=O)O)c2ccc3c(S(=O)(=O)O)cc(S(=O)(=O)O)c4ccc1c2c43`, in [7], the activity, negative = cytotoxicity is 3.7% [at 19 µM]. For the same molecule, in [6], the activity change, negative = inhibition is 12.6% [at 19 µM]. In experiment [4], the viability change, negative = cytotoxic is -1.68% [at 15.8 µM]. The activation in experiment [9] is -3.16% [at 15.8 µM]; in experiment [8], -3.71% [at 15.8 µM]. For the same molecule, the activity change, negative = cytotoxicity in experiment [5] is -4.37% [at 15.8 µM].
As for `CCCCCCS`, the Potency result in experiment [7], in [6], in experiment [4], in experiment [9], in experiment [8] and in [5] was “inactive” each time.
As to `COc1nccnc1CC(C)C`, the Potency result in experiment [7], in experiment [6], in experiment [4], in [9], in experiment [8] and in experiment [5] was “inactive” throughout.
